Hits are enriched below; roughly 3.5% of the tested compounds scored in any of these assays.
BoNT-F LC inh – BoNT/F light chain protease inhibitors, primary screen, biochemical, flow cytometry, MLPCN library | Botulinum neurotoxin type F light chain protease (Clostridium botulinum) | Multiplex microsphere protease cleavage assay | inhibition, % at 10 µM | 360,000 compounds, 0.22% hits | AID 588497, 2011; in the data active = inhibition above about 35%, passing the limit was not always enough; inconclusive = no clear call, values can overlap the other calls
BoNT A protease – BoNT/A light chain protease inhibitors, primary screen, biochemical, flow cytometry, MLPCN library; Botulinum neurotoxin type A light chain protease (Clostridium botulinum A str. ATCC 3502); multiplex microsphere protease substrate cleavage; inhibition, % at 10 µM; 360,000 compounds, 0.17% hits; AID 588499, 2011
Anthrax LF prot – Bacillus anthracis LF protease inhibitors, primary screen, biochemical, multiplex microsphere, MLPCN library; Lethal factor (Bacillus anthracis), P15917; multiplex microsphere protease cleavage assay; inhibition, % at 10 µM; 360,000 compounds, 0.12% hits
Autofluor counter – counter-screen for toxin protease inhibitors: compound fluorescence; fluorescence intensity (concentration not given with the values); compound autofluorescence counterscreen, microsphere flow cytometry; active compounds read high; 360,000 compounds, 3.1% hits; in the data active = fluorescence intensity above about 16000; inconclusive = no clear call, values can overlap the other calls
BoNTA LC inh 1 – BoNT/A light chain protease inhibitors, confirmation, biochemical, flow cytometry, cherry pick 1; inhibition, % at 10 µM; multiplex microsphere protease assay; 720 compounds, 3% hits; shares compounds with BoNT-F LC inh; in the data active = inhibition above about 32%
BoNT-F LC CP1 – BoNT/F light chain protease inhibitors, confirmation, biochemical, flow cytometry, cherry pick 1; shares compounds with BoNT-F LC inh; multiplex microsphere protease cleavage assay; inhibition, % at 10 µM; 720 tested, under 10 active; AID 602140, 2011; call rule not given here
Anthrax LF CP1 – Bacillus anthracis LF protease inhibitors, confirmation, biochemical, multiplex microsphere, cherry pick 1 | shares compounds with BoNT-F LC inh | multiplex microsphere protease cleavage assay | inhibition, % at 10 µM | 720 tested, under 10 active | AID 602142, 2011; call rule not given here
Numbers stand for hits; 0 = inactive; ? = inconclusive; - = no result given. Cut-off read from the data, not from the text of the source, unless noted: active = inhibition above about 30%; inconclusive = no clear call, values can overlap the other calls; inactive = below that.

SMILES	BoNT-F LC inh	BoNT A protease	Anthrax LF prot	Autofluor counter	BoNTA LC inh 1	BoNT-F LC CP1	Anthrax LF CP1
COc1ccc(NC(=O)c2ccc(NC(=O)CSc3nc(N)cc(=O)[nH]3)cc2)cc1	0	0	0	0	-	-	-
COc1ccc(NC(=O)NC2CCCCCCC2)c(OC)c1	0	0	0	?	-	-	-
CC(=O)/C(=N\Nc1ccccc1)Sc1nnc(-c2ccccc2)n1-c1ccccc1	0	0	0	0	-	-	-
O=C(Nc1ccc(S(=O)(=O)NCc2ccco2)cc1)C1CCCCC1	0	0	0	0	-	-	-
CC(=O)Nc1ccc(NS(=O)(=O)c2cc(-c3n[nH]c(=O)c4ccccc34)ccc2C)cc1	41	0	0	0	0	0	0
CC(C)(C)OC(=O)NCCc1onc(-c2ccccc2F)c1C(=O)O	0	0	0	0	-	-	-
COc1ccc(C(=O)CSc2nnc(CN3CCCC3)n2-c2ccc(F)cc2)c(OC)c1	39	0	0	0	0	0	0
CC(C)(C)C(=O)NC(=S)Nc1ccc(F)cc1	0	0	0	0	-	-	-
CC(C)CCN(C(=O)c1csnn1)C(C(=O)NC1CCCC1)c1ccc(F)cc1 (stereo not drawn)	91	0	0	0	0	0	0
COCCNc1nnc(SCC(=O)c2c[nH]c3ccccc23)s1	0	52	0	0	0	0	0
Cc1cc(C[n+]2cc(Br)ccc2N)c2ncccc2c1	0	0	0	0	-	-	-
CN(C)C(=S)Nn1c(-c2ccccc2)nc2ccccc2c1=O	0	0	0	0	-	-	-
CCSc1nc2sc3c(c2c(=O)n1C1CCCCC1)CCN(C)C3	0	45	0	0	0	0	0
COc1ccc(CNC(=O)c2cc(-c3cccs3)on2)cc1	0	0	0	0	-	-	-
O=C1c2ccccc2C(=O)N1C1CCCCC1	?	0	50	0	0	0	0
CN1CCc2c(sc3nc(SCC(N)=O)n(-c4ccc(Cl)cc4)c(=O)c23)C1	0	66	0	0	0	0	0
Cc1cc2cc(CNC(=O)Cc3ccc([N+](=O)[O-])cc3)ccc2n1C	0	77	0	0	0	0	0
CCNc1ccc(S(=O)(=O)N(C)C)cc1NCC(=O)Nc1ccccc1Br	41	0	0	0	0	0	0
O=C(O)CSc1ncnc2sc3c(c12)CCCC3	0	0	0	0	-	-	-
COc1ccc(Nc2nc(-c3c(C)nc4ncccn34)cs2)cc1	0	0	0	0	-	-	-
O=C(Nc1ccc(F)cc1)C1CCN(C(=O)NCc2ccccc2)CC1	0	0	33	0	0	0	0
O=C(NCC1CCCO1)c1cccc(C(=O)NCC2CCCO2)c1 (stereo not drawn)	?	0	0	0	-	-	-
CSc1nnc2c(n1)c(C)nn2-c1cccc(C)c1	0	69	53	0	33	0	0
O=C(O)c1ccc(CS(=O)(=O)Cc2ccccc2F)o1	0	0	0	0	-	-	-
Cc1ccc2nc(SCC(=O)c3c[nH]c4ccccc34)[nH]c2c1	0	58	0	0	0	0	0
SMILES	BoNT-F LC inh	BoNT A protease	Anthrax LF prot	Autofluor counter	BoNTA LC inh 1	BoNT-F LC CP1	Anthrax LF CP1
O=C(NCc1ccccn1)c1ccco1	0	0	0	0	-	-	-
COc1cc(C)c(NC(=O)c2cc(C3CC3)nc3c2cnn3C(C)C)cc1OC	0	0	0	0	-	-	-
Cc1ccc(C(=O)Nc2ccccc2C(=O)O)cc1S(=O)(=O)Nc1ccc(Br)cc1	-	-	-	-	0	0	0
Cc1ccc(S(=O)(=O)CCC(=O)OCc2nc(N)nc(Nc3ccccc3C)n2)cc1	0	0	0	0	-	-	-
CC(=O)Nc1c(I)c(C(=O)N[C@H]2C(O)O[C@H](CO)[C@@H](O)[C@@H]2O)c(I)c(N(C)C(C)=O)c1I (stereo partly drawn)	0	0	0	0	-	-	-
O=C(NC1CCCCC1)C(c1ccccc1F)N(Cc1ccco1)C(=O)Cn1nnc2ccccc21 (stereo not drawn)	0	0	0	0	-	-	-
Cc1oc(-c2ccc(Cl)cc2)nc1CN1CCC(C(=O)NCc2cccs2)CC1	0	0	0	0	-	-	-
CC(C)c1nnc(SCc2ccc(CSc3nnc(C(C)C)n3N)cc2)n1N	0	0	0	0	-	-	-
Cc1nn(Cc2ccc(C(=O)n3cccn3)o2)c(C)c1Br	0	0	0	0	-	-	-
COC(=O)/C=c1/sc2n(c1=O)CCN=2	0	0	0	0	-	-	-
COc1cccc(CNC(=O)c2cccc(Br)c2)c1	0	0	0	0	-	-	-
CCCCCCSc1cc(-c2nc3cc(C)ccn3c2NC2CCCCC2)ccc1OC	0	0	0	0	-	-	-
CCn1c(SCc2ccccc2)nnc1C1CCN(S(=O)(=O)c2ccc(OC)cc2)CC1	35	0	0	0	0	0	0
Cc1ccc(C(CC(=O)N2CCCCC2)c2ccccc2)c(O)c1C (stereo not drawn)	128	0	69	0	0	0	0
COCCCNCCCCOc1ccc(Br)cc1C	36	0	0	0	0	0	0
COc1ccccc1Oc1ncnc2sccc12	37	0	0	0	0	0	0
O=C1NC[C@H](CCCCN2CCN(CCc3ccccc3)C(=O)C2=O)N(CCC2CCCCC2)C1=O	0	0	0	0	-	-	-
Cc1c(C(=O)Nc2nccs2)sc2nc(-c3cccs3)cc(C(F)(F)F)c12	0	39	37	0	0	0	0
Cc1cc(C(=O)OCC(=O)NC(C)c2ccc(F)cc2)c(C)o1 (stereo not drawn)	0	0	0	0	-	-	-
O=C(Nc1ccc(N2CCN(C(=O)c3ccccc3)CC2)cc1)c1cccs1	0	0	0	0	-	-	-
Cc1cc(C)c2[nH]c(=O)c(C(c3nnnn3C(C)(C)C)N(Cc3ccco3)CC3CCCO3)cc2c1 (stereo not drawn)	0	0	0	20853	0	0	0
Cc1ccsc1/C=C/C1=Cc2c(sc(NC(=O)CSc3n[nH]c(N)n3)c2C#N)C(C)(C)C1	0	44	33	18756	0	0	0
O=C1c2ccccc2C(=O)C12Cc1ccccc1N1CCN(c3ccccc3)CC12 (stereo not drawn)	0	0	0	0	-	-	-
COC(=O)Cc1ccc(NC(=S)N2CCN(c3ccccn3)CC2)cc1	0	178	64	0	0	0	0
Cc1ccc(NC(=O)CSCC(=O)N(C)CC(=O)Nc2cccc3ccccc23)cc1	0	0	0	0	-	-	-
COCc1cc(C)nc(Nc2ccccc2OC)c1C#N	0	0	32	0	0	0	0
N#C/C(=C\c1ccc2c(c1)OCCO2)C(=O)NC1CCCCC1	0	0	0	0	-	-	-
CC(NC(=O)CSc1nnnn1C1CC1)c1ccccc1Br (stereo not drawn)	0	0	0	0	-	-	-

From PubChem
